Rows were chosen to be rich in hits. Some 3.4% of all compounds tested hit in one or more screens of this group.
TEAD-YAP inh = TEAD-YAP interaction inhibition; HEK-TIYL cells, TEAD-Gal4/YAP UAS-luciferase luminescence; inhibition, % at 9.12 µM; 640,000 compounds, 1.4% hits; AID 1259422; in the data active means inhibition above about 32%
MITF primary = human MITF inhibition, primary screen; AlphaScreen MITF homodimerization, bead proximity signal; inhibition, % at 2.6 µM; 650,000 compounds, 0.91% hits; in the data active means inhibition above about 50%
GPR151 ag = human GPR151 activation. Q8TDV0. PathHunter beta-arrestin GPR151 cells, luminescence. activation, % at 11.2 µM. 650,000 compounds, 1% hits. AID 1508602; in the data active means activation above about 4.9%
FBW7 act = activators of human E3 ligase FBW7 | Q969H0 | AlphaScreen FBW7–phospho-cyclin E peptide binding, activator screen | normalized activity (activation), % at 26.1 µM | 650,000 compounds, 0.13% hits | AID 1259310; in the data active means normalized activity above about 1.9%;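 further: purified mutant Fbw7 with reduced substrate affinity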
GPR151 confirm = confirmation of human GPR151 activators. activation, % at 11.2 µM. 6,700 tested, under 10 active. GPR151 PathHunter beta-arrestin cells, luminescence, 90 min; % of EA-reagent control over plate median. shares compounds with GPR151 ag;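 active means mean percent activation across replicates above the confirmation screen cutoff of 4.91%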
GPR119 counter = activates human GPR119 in a GPR151 counter-screen | shares compounds with GPR151 ag | GPR119 PathHunter beta-arrestin cells, luminescence, 90 min; 0 = compound-well median, 100 = enzyme-acceptor control | activation, % at 11.2 µM | 6,700 compounds, 0.3% hits | AID 1508611;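 active means mean percent activation in the counterscreen above 29.09%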;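 further: counterscreen on off-target GPR119 to flag nonselective hits from the GPR151 activator screen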
Target sequence (Q8TDV5 whole entry, looked up): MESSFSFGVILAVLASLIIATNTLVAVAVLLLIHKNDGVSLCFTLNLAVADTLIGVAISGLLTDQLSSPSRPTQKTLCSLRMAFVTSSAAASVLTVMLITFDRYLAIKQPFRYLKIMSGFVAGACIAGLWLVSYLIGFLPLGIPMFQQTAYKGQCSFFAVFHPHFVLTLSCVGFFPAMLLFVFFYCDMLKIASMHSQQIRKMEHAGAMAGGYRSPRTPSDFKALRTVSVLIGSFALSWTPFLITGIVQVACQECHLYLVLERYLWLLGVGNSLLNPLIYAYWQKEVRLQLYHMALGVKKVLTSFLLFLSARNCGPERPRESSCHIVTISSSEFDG
Large screens that a line does not name were inactive (follow-up assays come after a bar, where shown).

CCOC(=O)N1CCN(c2c(N3CCN(c4ccc(F)cc4)CC3)c(=O)c2=O)CC1	none
COc1ccc(/C=N/NC(=O)C(=O)Nc2cccc(Cl)c2)cc1OC	GPR151 ag 7.4 | GPR151 confirm inactive | GPR119 counter inactive
COc1ccc(I)cc1S(=O)(=O)N1CCOCC1	none
COc1ccc(CN2CCN(Cc3cccn3C)CC2)c(OC)c1OC	none
CCOC(=O)C[n+]1c(C)sc2ccc(OC)cc21	GPR151 ag 6.1 | GPR151 confirm inactive | GPR119 counter inactive
COc1nc2ccc(Br)cc2cc1[C@@H](c1ccccc1)[C@@](O)(CCN(C)C)c1cccc2ccccc12	GPR151 ag 7.5 (no result: TEAD-YAP inh, MITF primary, FBW7 act) | GPR151 confirm inactive | GPR119 counter inactive
Cc1ccc(F)c(CN2CCN3C(=O)[C@@H]4CCCN4C(=O)[C@H]3C2)c1	none
COc1ccc(S(=O)(=O)Nc2ccc(O)c(Br)c2)cc1	GPR151 ag 5.9 | GPR151 confirm inactive | GPR119 counter inactive
O=[N+]([O-])c1cc(Cl)ccc1Oc1ccccc1	none
Cc1ccc(NC(=O)c2cccnc2Cl)c(Br)c1	none
CCOc1c(C)cc(-c2ncccc2O)cc1C	none
O=C(NCc1ccco1)c1nc2c(nnn2Cc2ccc(F)cc2)c(=O)[nH]1	GPR151 ag 5.3 | GPR151 confirm inactive | GPR119 counter inactive
CCn1nc(C(=O)Nc2cc(C)nn2-c2nc3ccccc3s2)cc1C	none
CCCCCCNc1nc(NCc2ccco2)nc(OCC)n1	none
O=[N+]([O-])c1ccccc1S(=O)(=O)Nc1ccc2ccccc2c1	none
CCOC(=O)C1CCN(C2CCN(c3nc4nonc4nc3N(C)C)CC2)CC1	none
Cc1cc(NS(=O)(=O)c2ccc3c(c2)CCN3C(=O)C2CC2)ccc1Br	none
Cc1[nH]c(C(=O)OCC(=O)c2cc(C)n(C)c2C)c(C)c1C(C)O (stereo not given)	GPR151 ag 5.2 | GPR151 confirm inactive | GPR119 counter inactive
CC(C)n1cnc2c(NCCc3ccc(O)cc3)nc(Nc3nccc4ccccc34)nc21	none
Cc1cnc(NC(=O)CN2C(=O)S/C(=C\c3cccs3)C2=O)s1	none
CCOc1ccc(C)cc1S(=O)(=O)Nc1ccc(F)cc1	none
Cc1cccc(Cc2nnc(CCC(=O)NCc3cccc(C(F)(F)F)c3)o2)c1	none
CCc1nccn1S(=O)(=O)c1ccc(OC)c2ccccc12	GPR151 ag 6.8 | GPR151 confirm inactive | GPR119 counter inactive
Cc1csc(Sc2ccc([N+](=O)[O-])cc2C(=O)OC(C)C#N)n1 (stereo not given)	GPR151 ag 5.3 | GPR151 confirm inactive | GPR119 counter inactive
COc1ccc(NC(=O)CC2C(=O)N(c3ccccc3)C(=S)N2Cc2ccc3c(c2)OCO3)cc1 (stereo not given)	none
N#CC(C(=O)c1ccco1)c1nc2ccc(C(F)(F)F)cc2s1 (stereo not given)	none
FC(F)Oc1ccc(NC(=S)NNc2ccc(Cl)nn2)cc1	none
CCCCNc1nc(SCC(=O)c2ccc(O)c(O)c2)nc2ccccc12	MITF primary 55.9, GPR151 ag 5.6 | GPR151 confirm inactive | GPR119 counter inactive
CC(=O)c1cccc(NC(=O)COc2ccccc2[N+](=O)[O-])c1	GPR151 ag 6.2 | GPR151 confirm inactive | GPR119 counter inactive
COc1ccc(CN2CCN(C(=O)c3cc(OC)c(OC)c(OC)c3)CC2)c(OC)c1	none
C/C=C/c1ccc(OCCCN2CC(C)OC(C)C2)c(OC)c1 (stereo not given)	none
COc1ccc(-c2nnc3sc(NC(=O)c4ccccc4C)nn23)cc1OC	GPR151 ag 8.8 | GPR151 confirm inactive | GPR119 counter inactive
CN1CCN(C(=O)c2ccc(-c3nc(NCc4cccc(C(F)(F)F)c4)c4ncn(Cc5ccc(C(F)(F)F)cc5)c4n3)cc2)CC1	GPR151 ag 11 | GPR151 confirm inactive | GPR119 counter inactive
O=C(NC1CCSC1=O)c1cccc(C(=O)NC2CCSC2=O)c1 (stereo not given)	GPR151 ag 5.3 | GPR151 confirm inactive | GPR119 counter inactive
Cc1nn(CC(=O)Nc2ccc(O)cc2)c(C)c1[N+](=O)[O-]	GPR151 ag 6.1 | GPR151 confirm inactive | GPR119 counter inactive
COc1cc(Nc2nc(SCc3ccc(F)cc3)nc3ccccc23)cc(OC)c1	GPR151 ag 5.0 | GPR151 confirm inactive | GPR119 counter inactive
N#Cc1ccccc1OCC(=O)N=Nc1c(O)[nH]c2ccccc12	GPR151 ag 6.0 | GPR151 confirm inactive | GPR119 counter inactive
Cn1c(=O)c([N+](=O)[O-])c(NCc2ccccc2)c2ccccc21	GPR151 ag 8.1 | GPR151 confirm inactive | GPR119 counter inactive
CCCOC(=O)c1c(NC(=O)/C=C/C(=O)O)sc2c1CCCCC2	none
COc1ccc(-c2cc(C(F)(F)F)n3nc(C(=O)N4CCN(c5ccccc5Cl)CC4)cc3n2)cc1	GPR151 ag 6.1 | GPR151 confirm inactive | GPR119 counter inactive
Cc1cc(OCCCNCCN(C)C)ccc1[N+](=O)[O-]	GPR151 ag 5.4 | GPR151 confirm inactive | GPR119 counter inactive
CC(NCCc1ccc(O)cc1)C(O)c1ccc(O)cc1 (stereo not given)	none
COc1ccc(C2C=C(c3ccc(Br)cc3)Nc3nc4ccccc4n32)c(OC)c1 (stereo not given)	none
Cc1ccc(NC(=O)c2cc(S(=O)(=O)N3CCCCCC3)ccc2F)cc1Cl	GPR151 ag 6.2 | GPR151 confirm inactive | GPR119 counter inactive
CCSC1=C(C#N)C(c2ccc3c(c2)OCO3)C2=C(CCCC2=O)N1 (stereo not given)	GPR151 ag 5.5 | GPR151 confirm inactive | GPR119 counter inactive
O=C(Nc1cccc(-c2ccn[nH]2)c1)C1CCN(Cc2cccc(Cn3cccn3)c2)CC1	none
O=C1N[C@@H](CSCc2ccccc2)C(=O)N2CCN(C(=O)c3cc(F)c(F)cc3F)C[C@H]12	none
COc1cccc(CCN2C(=O)CCC2CCNCc2cccc(F)c2)c1 (stereo not given)	GPR151 ag 5.1 | GPR151 confirm inactive | GPR119 counter inactive
O=C(Cn1cncn1)N1CCN(c2ncccn2)CC1	GPR151 ag 7.0 | GPR151 confirm inactive | GPR119 counter inactive
O=C(O)CSc1nc(-c2ccccc2)cc(C(F)F)n1	none
COc1cc(OC)cc(C(=O)NNC(=S)NCc2ccco2)c1	GPR151 ag 7.2 | GPR151 confirm inactive | GPR119 counter inactive
Cc1ccc(/C=N/NC(=O)c2n[nH]c3c2CCCC3)cc1	none
Cc1oc(-c2ccc(Cl)cc2)nc1CN1CCCC(C(=O)NCCN2CCCC2)C1 (stereo not given)	none
O=C(NCCOc1ccccc1)c1ccnc(-c2csc3ccccc23)c1	GPR151 ag 4.9 | GPR151 confirm inactive | GPR119 counter inactive
O=C(CCl)Nc1ncc(Cc2ccccc2)s1	none
